Assay outcomes as filed in PubChem BioAssay.
Rows were chosen to be rich in hits. Some 3.8% of all compounds tested hit in one or more screens of this group.
HT1080 IDH1KD tx = kills HT-1080 cells with IDH1 knockdown | Potency, µM (highest dose often 46.1 µM), without a hit: at the top dose activity, negative = toxicity, most hits filed as cytotoxic | actives 2% (n = 360,000) | AID 686971 | HT-1080 IDH1 knockdown viability, ATP luminescence, 48 h;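 also: 0% = DMSO wells and -100% = cell-free medium wells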
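Knockdown cells (IDH1KD HT-1080) received compounds 2 h after plating at 750 cells/well and were kept 48 h at 37 °C in 5% FBS RPMI. A CellTiter-Glo luminescence read gave % activity for curve fitting.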
HepG2 viability = counter-screen for TGF-b inhibitors: cytotoxicity in HepG2 cells; actives 0.76% (n = 410,000); HepG2 CAGA-GFP viability, ATP luminescence, 18 h; AID 588856; Potency, µM (series often up to 46.1 µM), for inactives: top-dose activity change, negative = cytotoxicity, most hits filed as cytotoxic
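CellTiter-Glo luminescence gave cytotoxicity after 18 hours at 37 degrees C. The cells were HepG2 CAGA-GFP in 1% FBS DMEM, stimulated with 500 pg/mL TGF-beta after compound addition. %Activity was normalised to no-cell wells (complete cell-killing) and DMSO (no toxicity), and curves were fitted and classified.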
TGFb SMAD3 inh = TGF-b pathway inhibition; Potency, µM (top dose mostly 46.1 µM), for inactives: at the top dose activity, negative = inhibition, most hits filed as inhibitors; AID 588855; actives 1.2% (n = 410,000); HepG2 CAGA-GFP TGF-b/SMAD3 reporter, GFP fluorescence, 18 h; TGF-beta stimulated, 500 pg/mL final; also: % is scaled to controls: 0 for no effect and ±100 for the full control effect; nearly all actives have a fitted effect of over 65% in size
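HEPG2 CAGA-GFP cells (1000/well, DMEM with 1% FBS) were pre-incubated 2 h at 37 degrees C, given compound by pin tool, then stimulated with TGF-beta at 500 pg/mL final for 18 h before per-cell GFP fluorescence imaging.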
HT1080-NT tox = kills 2HG-producing HT-1080-NT fibrosarcoma cells. HT-1080-NT fibrosarcoma viability, CellTiter-Glo ATP luminescence, 48 h. Potency, µM (series often up to 46.1 µM), inactives show at the highest dose activity, negative = less viability, usual class: cytotoxic. actives 1.6% (n = 360,000);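 also: NT is the 2HG producing partner of a matched IDH1 knockdown line; 0% = DMSO-treated cells and -100% = media-only wells without cells; nearly all actives have a fitted effect of over 55% in size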
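HT-1080-NT fibrosarcoma cells (2HG-overproducing), 750 cells/well in RPMI with 5% FBS, dosed after 2 h and incubated 48 h at 37C. CellTiter-Glo luminescence normalized to DMSO and no-cell wells; concentration-response curves fitted and classed.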
ATXN2 expr inh = reduces ATXN2 reporter expression in HEK-293 cells; HEK-293 ATXN2-luciferase reporter, luminescence, 24 h; Potency, µM (top dose mostly 57 µM), inactives show top-dose activity change, negative = inhibition, usual class: inhibitors; actives 0.72% (n = 360,000); AID 1745845; also: % is scaled to controls: 0 for no effect and ±100 for the full control effect; nearly all actives have a fitted effect of over 55% in size
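qHTS (up to 57 uM final) was run with 24 h compound exposure of reporter cells at 37 °C. Each well was multiplexed: SteadyGlo luminescence measured ATXN2-luciferase expression after a fluorogenic Gly-Phe-AFC viability readout (25 uM final).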
S2 tox = reduces viability in counter-screen for ATXN expression inhibitors | S2 cells (HEK-293 line with an ATXN2-luciferase reporter) viability, CellTiter-Fluor protease fluorescence, 24 h | Potency, µM (titrated, usually from 56.7 µM), usual class: cytotoxic | actives 0.49% (n = 400,000); also: nearly all actives have a fitted effect of over 40% in size
Numbers without * were called inactive; [ ] = dose if it differs, or a comment. Calls follow the shape of the dose curve; as a rule, active = well fitted curve in the direction sought with a large enough effect; inconclusive = small, poorly fitted or top-dose-only effect, or another doubt; inactive = no such curve, though single readings can be large; an effect the other way counts as inactive or inconclusive. Potency is read from the fitted curve at half-maximal effect.

Screening CC(C)(C)n1ncc2c(=O)n(Cc3ccc(-c4ccccc4C#N)cc3)cnc21 returned HepG2 viability 3% and TGFb SMAD3 inh -2%.
For CC1CCN(c2c(NCc3ccc(C(=O)N4CCc5ccccc54)cc3)c(=O)c2=O)CC1 the results were HT1080 IDH1KD tx 4.1µM*, HepG2 viability 2%, TGFb SMAD3 inh inconclusive, HT1080-NT tox 5.2µM*, ATXN2 expr inh -26% and S2 tox inconclusive.
Screening Cn1c(=O)c(C#N)c(-c2ccc(F)cc2)c2cc(C(=O)c3cc(Cl)cc(Cl)c3O)cnc21 returned HT1080 IDH1KD tx inconclusive, HepG2 viability -45%, TGFb SMAD3 inh 18µM*, HT1080-NT tox inconclusive, ATXN2 expr inh inconclusive and S2 tox inactive.
C/C=C1\[C@H]2C=C(C)C[C@]1(N)c1ccc(=O)[nH]c1C2 was read as ATXN2 expr inh 15% and S2 tox inactive.
Screening CCOC(=O)/C=C/C(=O)Nc1ccc(S(=O)(=O)N(C)c2ccccc2)cc1 returned HT1080 IDH1KD tx 21µM*, HepG2 viability -3%, TGFb SMAD3 inh inconclusive, HT1080-NT tox inconclusive, ATXN2 expr inh inconclusive and S2 tox inactive.
`C[C@@H](C[C@@H](O)[C@H](O)C(C)(C)O)[C@@H]1CC[C@]2(C)C3=CC[C@H]4C(C)(C)C(=O)CC[C@]4(C)[C@H]3CC[C@@]12C` gave HT1080 IDH1KD tx 4%, HepG2 viability 11µM*, TGFb SMAD3 inh 11µM*, HT1080-NT tox 1% and ATXN2 expr inh inconclusive.
`O=C(C[n+]1ccc(/C=C/c2ccccc2)cc1)c1ccc2c(c1)OCCO2` gave HT1080 IDH1KD tx 16µM*, HepG2 viability -32%, TGFb SMAD3 inh -17%, HT1080-NT tox inconclusive, ATXN2 expr inh -12% and S2 tox inactive.
For CCOc1ccc(NC(=O)c2nc(S(=O)(=O)Cc3ccc(F)cc3)ncc2Cl)cc1 the results were HepG2 viability -96% and TGFb SMAD3 inh 11µM*.
For O=C1Nc2ccccc2N(C(=O)c2ccc(-c3ccccc3)cc2)C1c1nc2ccccc2[nH]1 (stereo not drawn) the results were HT1080 IDH1KD tx 16µM*, HT1080-NT tox inconclusive, ATXN2 expr inh -28% and S2 tox inconclusive.
Screening COc1ccc(OC)c(NC(=O)Cn2cc(C=O)c3ccccc32)c1 returned HT1080 IDH1KD tx -11%, HepG2 viability -30%, TGFb SMAD3 inh 10µM*, HT1080-NT tox -19%, ATXN2 expr inh -7% and S2 tox inactive.
`CCn1c(=O)c2cc(C(=O)N(C)c3cc(C)ccc3C)sc2c2ccccc21` gave HepG2 viability -10%, TGFb SMAD3 inh -15%, ATXN2 expr inh -6% and S2 tox inactive.
CCOc1cc(N2CCOCC2)c(OCC)cc1NC(=O)c1cc(S(=O)(=O)N2CCOCC2)ccc1Cl was read as HT1080 IDH1KD tx -3%, HepG2 viability 3%, TGFb SMAD3 inh inconclusive, HT1080-NT tox 3%, ATXN2 expr inh -7% and S2 tox inconclusive.
For COc1cccc(-c2ccc(O)c(CNCc3cccc4ccccc34)c2)n1 the results were S2 tox inactive.
`CN(C)/[N+]([O-])=N/Oc1ccc([N+](=O)[O-])cn1` gave HepG2 viability -7% and TGFb SMAD3 inh 0%.
`CCOC(=O)c1sc(NC(=O)CSc2n[nH]c(-c3ccccc3)n2)c(C#N)c1C` gave HT1080 IDH1KD tx inconclusive, HepG2 viability -24%, TGFb SMAD3 inh inconclusive, HT1080-NT tox inconclusive, ATXN2 expr inh -18% and S2 tox inconclusive.
